Data taken from the supplement of paper PMC11402862.

Biological target: FXR LBD (GAL4 fusion) (UniProt Q96RI1)
Test: luciferase reporter transactivation, fold of solvent control; higher = stronger receptor activation
Settings: HEK293T, exposure time: 24 h
Method: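 HEK293T cells were transiently transfected with a GAL4-DBD fused to the ligand-binding domain of a human nuclear receptor (PPARα, PPARγ, PPARδ, FXR, LXRα, PXR, RARα or CAR), the GAL4-(UAS)5-TK firefly luciferase reporter and a Renilla luciferase normalisation plasmid. Cells were exposed to compound for 24 h in 0.5% DMSO. Firefly/Renilla luciferase was expressed as fold of the solvent control (=1). Values are the mean of 2-3 biological replicates; receptor agonists were used as positive controls.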

Chain of FXR LBD (GAL4 fusion) (Q96RI1 whole entry, looked up, the tested form may be a part): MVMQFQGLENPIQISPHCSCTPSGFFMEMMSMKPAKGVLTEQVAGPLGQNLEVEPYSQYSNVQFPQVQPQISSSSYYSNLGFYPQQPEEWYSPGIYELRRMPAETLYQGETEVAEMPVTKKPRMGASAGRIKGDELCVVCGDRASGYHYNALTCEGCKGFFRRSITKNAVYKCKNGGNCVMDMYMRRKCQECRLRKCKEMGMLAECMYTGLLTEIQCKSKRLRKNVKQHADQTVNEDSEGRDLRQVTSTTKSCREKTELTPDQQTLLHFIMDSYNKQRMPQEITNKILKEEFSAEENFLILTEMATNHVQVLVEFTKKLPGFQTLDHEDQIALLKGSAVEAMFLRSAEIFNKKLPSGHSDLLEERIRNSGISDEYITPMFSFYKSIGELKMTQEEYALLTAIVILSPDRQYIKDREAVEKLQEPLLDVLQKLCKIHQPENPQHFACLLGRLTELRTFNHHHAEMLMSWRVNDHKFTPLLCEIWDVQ

Compound | luciferase reporter transactivation (concentration: 1 µM) | luciferase reporter transactivation (concentration: 5 µM) | luciferase reporter transactivation (concentration: 10 µM) | luciferase reporter transactivation (concentration: 25 µM) | luciferase reporter transactivation (concentration: 50 µM) | luciferase reporter transactivation (concentration: 100 µM) | luciferase reporter transactivation (concentration: 250 µM) | luciferase reporter transactivation (concentration: 500 µM)
OCCC(F)(F)C(F)(F)C(F)(F)C(F)(F)C(F)(F)C(F)(F)F [6:2 fluorotelomer alcohol] | 0.815 | 0.885 | 0.96 | 0.834 | 0.847 | 0.833 | 0.628 | 0.416
O=C(O)C(F)(F)C(F)(F)C(F)(F)C(F)(F)F [perfluoropentanoic acid] | 0.969 | 1.05 | 1.05 | 1.12 | 1.18 | 1.11 | 1.18 | 2.08
O=S(=O)(O)CCC(F)(F)C(F)(F)C(F)(F)C(F)(F)C(F)(F)C(F)(F)C(F)(F)C(F)(F)F [8:2 fluorotelomer sulfonic acid] | 0.842 | 1.12 | 1.16 | 1.21 | 1.53 | 4.17 | 3.41 | 2.14
O=S(=O)(O)CCC(F)(F)C(F)(F)C(F)(F)C(F)(F)C(F)(F)C(F)(F)F [6:2 fluorotelomer sulfonic acid] | 1.09 | 0.835 | 1.32 | 1.37 | 1.75 | 2.38 | – | –
CC(C)c1onc(-c2c(Cl)cccc2Cl)c1COc1ccc(/C=C/c2cccc(C(=O)O)c2)c(Cl)c1 | – | – | 50.2 | – | – | – | – | –
